Assay [1] in a line: ovarian cancer cell viability with rucaparib, profiling panel, oncology-focused library, rucaparib conditional (AID 1508598). As to conditions: patient-derived ovarian cancer cells, CellTiter-Glo viability, 144 h, stronger effect = lower value. In general terms: ATP-based viability assays read luminescence as a measure of living cells.
Assay [2] in a line: growth inhibition of DIPG glioma cells, dose response, cell-based, SU-DIPG-XVII, MIPE5.0, CellTiter-Glo, qHTS (AID 1347060; cut-off not given, nearly all actives have AC50 up to about 26 µM;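 for AC50: cells exposed to compound for 48 hours before viability readout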). Conditions: SU-DIPG-XVII viability, CellTiter-Glo ATP luminescence.
Assay [3] can be described thus: growth inhibition of DIPG glioma cells, dose response, cell-based, SU-DIPG-XIII, MIPE4.0, CellTiter-Glo, qHTS (AID 1347061; cut-off not given, nearly all actives have AC50 up to about 37 µM;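 note: cells exposed to compound for 48 hours before readout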). As to conditions: SU-DIPG-XIII viability, CellTiter-Glo ATP luminescence.
A short description of assay [4]: growth inhibition of DIPG glioma cells, dose response, cell-based, JHH-DIPG-1, MIPE4.0, CellTiter-Glo, qHTS (AID 1347062; cut-off not given, nearly all actives have AC50 up to about 27 µM). As to conditions: JHH-DIPG-1 viability, CellTiter-Glo ATP luminescence.
A short description of assay [5]: viability loss in pontine glioma line – cell-based, SU-DIPG-XXV, MIPE5.0, CellTiter-Glo, qHTS, dose response (AID 1347065; cut-off not given, nearly all actives have AC50 up to about 26 µM;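 note: cells exposed to compound for 48 hours before ATP readout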). Conditions: CellTiter-Glo ATP luminescence.
Assay [6] in a line: SU-DIPG-VI glioma cell viability, MIPE4.0 library, CellTiter-Glo luminescence, qHTS (AID 1347066; cut-off not given, nearly all actives have AC50 up to about 30 µM;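 note: cells exposed to compound for 48 hours before readout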). As to conditions: CellTiter-Glo ATP luminescence.
The nature of assay [7]: SU-DIPG-XXV glioma cell viability, MIPE5.0 library, qHTS (AID 1347068; cut-off not given, nearly all actives have IC50 up to about 30 µM). In general terms: In qHTS, concentration-response curves come from the screen itself.
The nature of assay [8]: JHH-DIPG-1 glioma cell viability, MIPE5.0 library, CellTiter-Glo luminescence, qHTS (AID 1347067; cut-off not given, nearly all actives have AC50 up to about 26 µM;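 note: cells exposed to compound for 48 hours before readout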). Conditions: JHH-DIPG-1 glioma viability, CellTiter-Glo ATP luminescence.
Assay [9] in a line: sensitizers of A549 cells to miR-34 induction, primary screen, imaging, A549 dox-inducible miR-34, nuclei and caspase counts (AID 1347080;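 active = compounds whose cell count with miR-34 switched on is under 0.7 times the count with it off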). As to conditions: A549 miR-34 inducible, Hoechst nuclei count, 48 h.
A short description of assay [10]: survival rescue of mitochondrial mutant cells in low glucose, primary screen, MELAS cybrids, Rieske KO mouse fibroblasts, CellTiter-Glo (AID 1508586;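 active = mean z-score across replicates of 1.96 or higher in either the MELAS or the Rieske mutant cell line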;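 note: z relative to plate mean and SD of compound and empty wells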).
Assay [11] is described as follows: growth inhibition of DIPG glioma cells, dose response, cell-based, SU-DIPG-IV, MIPE4.0, CellTiter-Glo, qHTS (AID 1347063; cut-off not given, nearly all actives have AC50 up to about 30 µM;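 note: compound exposure lasted 48 hours before the viability readout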). As to conditions: SU-DIPG-IV viability, CellTiter-Glo ATP luminescence.
Assay [12] can be described thus: growth inhibition of DIPG glioma cells, dose response, cell-based, SU-DIPG-XIII, MIPE5.0, CellTiter-Glo, qHTS (AID 1347064; cut-off not given, nearly all actives have AC50 up to about 23 µM;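 note: cells exposed to compound for 48 hours before the viability read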). Conditions: SU-DIPG-XIII viability, CellTiter-Glo ATP luminescence.
The mark [13] stands for this setting: stronger effect = lower value, cell number ratio, induced over uninduced.
Where [14] appears, read: measured here: relative caspase fold change +Dox/-Dox.
[15] abbreviates: measured here: total cells with miR-34 induction, stronger effect = lower value.
The mark [16] stands for this setting: measured here: total cells without miR-34 induction.
Where [17] appears, read: MELAS cybrid survival, CellTiter-Glo 48 h, stronger effect = higher value.
The mark [18] stands for this setting: Rieske KO mouse fibroblast survival, CellTiter-Glo 72 h.

The term viability denotes a read-out of living cells in per cent, often relative to untreated cells. A word on the AC50: it is the concentration giving half of the maximal activity seen.

“And” between values parts separate entries of the source, which are not always exact repeats. Equal entries are not always repeated. Results filed as inconclusive are left out. The source made the active and inactive calls.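 Rule for the calls, unless noted: active = normalized viability below 100% at a tested concentration; inactive = the rest.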

With `Cc1cccc(-c2[nH]c(C(C)(C)C)nc2-c2ccc3nccnc3c2)n1`, the viability in assay [1] (at 0.0195 µM, OCI-C5x cells, without rucaparib) is 116% (inactive); in assay [1] (at 0.0195 µM, OCI-P5x cells, with rucaparib 20 µM, 100% = cells with rucaparib alone), 103% (inactive); in assay [1] (at 0.0195 µM, OCI-P5x cells, without rucaparib), 95% (active); in assay [1] (at 0.0781 µM, OCI-C5x cells, with rucaparib 10 µM, 100% = cells with rucaparib alone) it was 121% (inactive); in [1] (at 0.0781 µM, OCI-C5x cells, without rucaparib), 111% (inactive); in [1] (at 0.0781 µM, OCI-P5x cells, with rucaparib 20 µM, 100% = cells with rucaparib alone), 101% (inactive). For the same compound, the viability in assay [1] (at 0.0781 µM, OCI-P5x cells, without rucaparib) was 97.3% (active); in assay [1] (at 0.313 µM, OCI-C5x cells, with rucaparib 10 µM, 100% = cells with rucaparib alone), 119% (inactive); in [1] (at 0.313 µM, OCI-C5x cells, without rucaparib), 111% (inactive); in assay [1] (at 0.313 µM, OCI-P5x cells, with rucaparib 20 µM, 100% = cells with rucaparib alone), 112% (inactive); in [1] (at 0.313 µM, OCI-P5x cells, without rucaparib), 102% (inactive); in [1] (at 1.25 µM, OCI-C5x cells, with rucaparib 10 µM, 100% = cells with rucaparib alone), 124% (inactive). Moreover, the viability is 117% (inactive) in assay [1] (at 1.25 µM, OCI-C5x cells, without rucaparib); 121% (inactive) in assay [1] (at 1.25 µM, OCI-P5x cells, with rucaparib 20 µM, 100% = cells with rucaparib alone); 98.6% (active) in assay [1] (at 1.25 µM, OCI-P5x cells, without rucaparib); 139% (inactive) in [1] (at 5 µM, OCI-C5x cells, with rucaparib 10 µM, 100% = cells with rucaparib alone); 142% (inactive) in assay [1] (at 5 µM, OCI-C5x cells, without rucaparib); 120% (inactive) in assay [1] (at 5 µM, OCI-P5x cells, with rucaparib 20 µM, 100% = cells with rucaparib alone). Further, in [1] (at 5 µM, OCI-P5x cells, without rucaparib), the viability is 90.7% (active).
With `COc1cccc(OC)c1-c1cc(C(=O)NC2(C(=O)O)C3CC4CC(C3)CC2C4)nn1-c1ccnc2cc(Cl)ccc12` (stereo unspecified), the results for the AC50 in assay [2] and in assay [5] were 14.8 µM (active) and 18.6 µM (active), respectively. The call in assay [3], in assay [4], in assay [6] and in assay [7] was inactive.
With `O=c1c(O)c(-c2cc(O)c(O)c(O)c2)oc2cc(O)cc(O)c12`, the call in [2], in [3], in assay [4], in assay [5], in [6] and in assay [8] was inactive. Besides, the fold change in [9] (setting [13]) is 1.07 (inactive) and 0.861 (inactive) and 0.936 (inactive); in assay [9] (setting [14]), 0.806 and 1.45 and 0.825. Also, the cell count in assay [9] (setting [15]) was 8570 and 8710 and 9810; in [9] (setting [16]) it was 8020 and 10100 and 10500. The z-score in assay [10] (setting [17]) is -0.358 (inactive); in [10] (setting [18]), 0.188.
On to `CCOC(=O)[C@@H](N)Cc1ccc(-c2cc(O[C@H](c3ccc(Cl)cc3-n3ccc(C)n3)C(F)(F)F)nc(N)n2)cc1`, for which the concentration at half-maximal activity (AC50) in assay [2] was 11.8 µM (active); in assay [11], 26.4 µM (active); in [12], 20.9 µM (active); in assay [5], 13.2 µM (active); in assay [6], 16.6 µM (active); in assay [8], 13.2 µM (active). Besides, in assay [3], the compound was called inactive.
`Cc1ccc2c(c1)C(=O)[C@]1(O)CCN(c3ccccc3)C1=N2`: the concentration at half-maximal activity (AC50) in assay [2] was 14.8 µM (active). Moreover, the result in assay [3], in [4], in assay [6], in assay [8] and in assay [7] was inactive. For the same compound, the fold change is 0.934 (inactive) and 0.847 (inactive) in [9] (setting [13]); 0.749 and 0.315 in assay [9] (setting [14]). Further, the cell count is 6020 and 6690 in assay [9] (setting [15]); 6450 and 7900 in assay [9] (setting [16]). For the same compound, the z-score in assay [10] (setting [17]) was -0.292 (inactive); in [10] (setting [18]) it was -2.56.

Source of the values: PubChem BioAssay.
